Screening results (PubChem)
Shiga inhibitor = Shiga toxin inhibition; Vero cells, Shiga toxin protein synthesis inhibition reporter; inhibition, % at 38.7 µM; actives 9.2% (n = 290,000); in the data active = inhibition mostly above about 28%, no sharp cut-off; inactive = mostly below about 43%; also: 0% is about no effect
AMA1 RON2 block = AMA1-RON2 (P. falciparum) interaction inhibition; actives 0.2% (n = 360,000); AlphaScreen AMA1-biotinylated RON2 peptide binding; AID 720542; Potency, µM (series often up to 58.2 µM), without a hit: at the highest dose activity change, negative = inhibition, most hits filed as inhibitors;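 also: potency is read from the fitted curve at half-maximal effect; 0% = vehicle wells and -100% = peptide control; nearly all actives have a fitted effect of over 45% in size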
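AMA1 (3D7) with his tag at 25 nM final met compounds first, then biotinylated RON2 peptide at 25 nM; detection used donor plus acceptor beads, 10 µg/mL apiece, read by AlphaScreen after 30 min at room temperature.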
Pf growth 48h = P. falciparum growth inhibition at 48 hours (one generation). P. falciparum luciferase growth in erythrocytes, 48 h. Potency, µM (titrated, usually from 28.7 µM), for inactives: top-dose activity change, negative = inhibition, usual class: inhibitors. actives 5.9% (n = 310,000); also: potency is read from the fitted curve at half-maximal effect; % is scaled to controls: 0 for no effect and ±100 for the full control effect
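Here the parasites carry a stable luciferase gene and grow inside erythrocytes in Albumax-based RPMI medium with compound for one erythrocytic cycle. Activity is scored as loss of luminescent signal.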
HCV inhibitor = HCV inhibition; Huh7.5.1 HCVcc-Cre infection, luciferase reporter, 44 h; AID 651820; actives 3.4% (n = 340,000); Potency, µM (series often up to 41.8 µM), without a hit: top-dose activity change, negative = inhibition, usual class: inhibitors; also: potency is read from the fitted curve at half-maximal effect; % is scaled to controls: 0 for no effect and ±100 for the full control effect
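1,000 cells/well; 4 h culture; + compound; + HCVcc-Cre (~0.5 moi); 44 h; luciferase substrate, RT 15 min; read 15 sec.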
CHX counter = counter-screen hit for Shiga toxin inhibitors, cycloheximide. max response, %. actives 12% (n = 300,000). AID 2314. cell reporter, cycloheximide protein synthesis inhibition counterscreen; in the data active = max response mostly above about 13%, no sharp cut-off; inactive = mostly below about 14%; also: read at 38.3 µM for the half of the compounds with a filed dose; 0% is about no effect
Pf growth 96h = P. falciparum growth inhibition at 96 hour, primary screen for plastid delayed-death inhibitors | P. falciparum luciferase reporter growth, 96 h | Potency, µM (titrated, usually from 28.7 µM), for inactives: at the highest dose activity change, negative = inhibition, actives largely listed as inhibitors | actives 6.9% (n = 320,000) | AID 504834; also: potency is read from the fitted curve at half-maximal effect; % is scaled to controls: 0 for no effect and ±100 for the full control effect
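Readout is luminescence from an integrated firefly luciferase in P. falciparum. Red cells, 2% hematocrit and 0.05% parasitemia final, were cultured with compound through two parasite generations (96 hours) at 37 C, 5% CO2.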
Starred values were filed as active, the others as inactive; ? = inconclusive; / = no result shown; + = active, no number; [ ] = remark or other dose. Rows were chosen to be rich in hits. Some 21% of all compounds tested hit in one or more screens of this group. Unless noted, calls follow the shape of the dose curve; as a rule, active = well fitted curve in the direction sought with a large enough effect; inconclusive = small, poorly fitted or top-dose-only effect, or another doubt; inactive = no such curve, though single readings can be large; an effect the other way counts as inactive or inconclusive.

SMILES	Shiga inhibitor	AMA1 RON2 block	Pf growth 48h	HCV inhibitor	CHX counter	Pf growth 96h
CCOc1ccc(-c2c[n+]3c(n2-c2ccccc2)CCCCC3)cc1	31	10%	1.2µM*	?	10	0.93µM*
COCCNC(=O)c1ccc2c3n(nc2c1)-c1ccc(C)cc1CO3	134*	16%	56%	-22%	59*	37%
Cc1ccc(-c2ccc(/C=N/O)o2)cc1[N+](=O)[O-]	61*	-10%	102%	-20%	35*	-15%
O=C(CSc1ncnc2c1cnn2-c1ccc(F)cc1)NCC1CCCO1 (centres undefined)	-8	16%	30%	?	-1	-23%
Cc1cc(C)n(CCNC(=O)[C@H]2O[C@@H](n3ccc(=O)[nH]c3=O)[C@H](O)[C@@H]2O)n1	/	13%	/	/	/	/
COc1ccccc1CNC(=O)CCC(=O)n1ncc2cc(C)ccc21	2	0%	8%	10%	6	2.6µM*
COC(=O)C[C@H]1C=C[C@H](NC(=O)c2cccc(F)c2)[C@@H](CO)O1	/	38%	/	/	/	/
O=C(c1nc2ccccn2c1CNCC1OCCc2ccccc21)N1CCOCC1 (centres undefined)	-8	-2%	12%	10%	-1	12µM*
COc1ccc(-c2nc3ccc([N+](=O)[O-])cc3o2)cc1	+	-17%	115%	4%	39*	36%
O=C(O)c1ccc(CSc2nnc(Cc3ccccc3)o2)cc1	-8	3%	/	15%	-4	2%
CCCCOc1ccc(S(=O)(=O)NC(=O)C2(C)CCN2C(=O)Cc2cccs2)cc1 (centres undefined)	/	4%	/	/	/	/
Cn1nc(-c2ccc(Cl)cc2)cc1NC(=O)CCCC(=O)O	-5	4%	16%	19%	-2	26%
O=C(COC(=O)c1nc(Cl)ccc1Cl)NCc1ccc(Cl)cc1	/	12%	?	-10%	/	-23%
Cc1ccc(C(=O)NC(=S)/C=C2\N(C)c3ccccc3C2(C)C)cc1	36	?	-17%	11µM*	13	?
CN1CCC(OC(=O)C23CCC(C)(C(=O)O2)C3(C)C)CC1 (centres undefined)	-20	9%	10%	16%	-6	/
Cn1c(CNC(=O)OC(C)(C)C)nnc1SCC(=O)N1CCOCC1	-2	2%	34%	-2%	1	42%
CCn1nc(C)c(/C=N/NC(=S)Nc2ccc(Cl)cc2Cl)c1C	+	65%	-16%	?	11	?
CCC(Sc1nc(C)cc(=O)[nH]1)C(=O)Nc1nc(-c2ccccc2)cs1 (centres undefined)	83	-11%	-9%	?	31*	/
O=C(COc1ccccc1)NCC(=O)NC1=NCCS1	-11	25%	26%	6%	-3	10%
c1cncc(-c2nc(-c3ccco3)cs2)c1	79*	-17%	44%	3%	27*	/
Cc1ccc(NC(=O)CSc2ncc3ccccn23)cc1C	130*	28%	25%	-23%	39*	91%
CCCCC(=O)Nc1nnc(CCc2ccccc2)s1	16	3%	-20%	-9%	-2	0%
Cc1ccc(OCc2ccc(C(=O)Nc3c(C)nn(Cc4c(F)c(F)c(F)c(F)c4F)c3C)o2)c([N+](=O)[O-])c1	11	-11%	?	16µM*	10	?
Nc1c(C(=O)O)sc2nc(-c3ccccc3)cc(-c3ccccc3)c12	-2	9%	?	18%	-4	?
Cc1c(NC(=O)Oc2ccccc2)sc(=S)n1C	-26	-2%	/	27%	-6	-27%
SMILES	Shiga inhibitor	AMA1 RON2 block	Pf growth 48h	HCV inhibitor	CHX counter	Pf growth 96h
CC(=O)n1c(C=Nc2ccc(Cl)cc2)c(O)c2ccccc21	6	11%	1.5µM*	?	12	?
Cc1ccc(CNC(=O)c2oc3ccc(S(=O)(=O)N4CCOCC4)cc3c2C)cc1	-9	8%	?	?	-1	/
CCCc1nc(SCC(=O)NCC2CCCO2)c2c(=O)n(C)c(=O)n(C)c2n1 (centres undefined)	-6	-10%	2%	2%	13	-24%
Oc1nc(Nc2ccccc2)sc1/C=C1\C=Nc2ccccc21	64*	5%	17%	?	49*	51%
O=C(Cc1ccc(NC(=O)C2CCCN(C(=O)CCc3ccccc3)C2)cc1)Nc1cccc(C(=O)N2CCCCC2)c1 (centres undefined)	/	4%	/	7.9µM*	/	/
O=C(Cc1ccc2c(c1)OCCO2)Nc1cc(C(F)(F)F)ccc1N1CCOCC1	/	1%	15µM*	?	/	?
Cc1occc1C(=O)NNC(=O)Nc1ccc(F)cc1F	14	63%	3%	22%	5	?
O=C(Cc1cccc(C(F)(F)F)c1)N1CCCC1	3	-13%	24%	10%	-7	39%
Cc1cccc(-c2nnc(SCc3cc(=O)[nH]c4ccccc34)n2C)c1	8	19%	13µM*	11%	-4	?
CCOc1ccc(N(C(=O)c2cc3ccccc3oc2=O)C2C=CS(=O)(=O)C2)cc1 (centres undefined)	78*	-10%	-7%	-8%	28*	?
c1ccc(SCc2cn3cccnc3n2)nc1	13	-13%	0%	15%	14	-23%
O=C(NCc1ccc2c(c1)OCO2)Nc1ccc([N+](=O)[O-])cc1	-2	5%	?	?	3	?
COc1ccc2nc(C)cc(N3CCN(S(=O)(=O)c4ccccc4F)CC3)c2c1	/	-3%	?	7.1µM*	/	9.3µM*
CCn1c(O)c(/C=C2\C=Nc3ccccc32)sc1=O	78*	-7%	82%	?	34*	7.4µM*
COC(=O)c1cncc(C)c1	-4	13%	-3%	2%	-3	21%
O=C(NCc1ccccc1)C(c1ccncc1)N(C(=O)c1ccccn1)c1ccccc1 (centres undefined)	60*	32%	17%	-2%	25*	57%
CC(=O)C1=CCC(c2cccs2)N(S(=O)(=O)c2ccc(C)cc2)C1 (centres undefined)	/	-2%	/	/	/	/
CC(C)(C)NC(=O)Nc1nnc(SCC(=O)NC2CCCCC2)s1	/	-4%	?	17%	/	?
CCc1ccc(Nc2ncc3c(n2)CC(C)CC3=O)cc1 (centres undefined)	96*	1%	144%	-3%	47*	?
O=C(NCc1cccs1)C1CCN(c2ccc(S(=O)(=O)N3CCOCC3)cc2Cl)CC1	-10	-8%	4.7µM*	11%	-1	?
O=C(NC(=S)Nc1ccccc1Br)C1CC1	/	7%	/	-19%	/	/
COc1ccc(OCc2cc(C(=O)N(C)Cc3cc(C)no3)no2)c(Cl)c1	99*	0%	123%	-6%	72*	20%
O=C(/C=C/c1ccc(Cl)c(Cl)c1)NCCCn1ccnc1	51*	9%	2%	0%	25*	?
O=C1NC(c2ccc(Br)cc2)=N/C1=C/c1ccco1	63*	7%	89%	0%	41*	?
